Experimental data published in PubChem BioAssay.
Calls of active or inactive are those of the source.

Tests used:
[1] = tested on: Plasmodium falciparum Sir2 (PF13_0152, Sir2A); experiment: Plasmodium falciparum Sir2A binding compounds – biochemical, small-molecule microarray, 635 nm fluorescence, primary screen (AID 1098); conditions: fluorescence 635 nm, higher = more signal;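 further: score merges spot fluorescence intensity with its signal-to-noise ratio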
[2] = probe aDKK1 binding to arrayed compounds – biochemical, biotinylated probe, 635/667 nm fluorescence, primary screen (AID 1099); conditions: small-molecule microarray, higher = more signal;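 further: score merges 667nm spot fluorescence with signal to noise across triplicate slides; reference of the scale not given here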
[3] = probe aCHRDL2 binding to arrayed compounds – biochemical, biotinylated probe, 635/667 nm fluorescence, primary screen (AID 1100); conditions: small-molecule microarray, higher = more signal
[4] = change in splice reporter luminescence, either direction, cell-based, HEK293, spliceosome inhibition project, primary screen (AID 1101); conditions: HEK293 splicing luciferase reporter, 24 h, higher = more signal, called active from +8 up or from −8 down;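 further: HEK293 cells carrying a splicing-competent luciferase reporter gene; test concentration not given here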
[5] = target: Fibroblast growth factor 10 (Homo sapiens) (UniProt O15520); experiment: compounds binding fibroblast growth factor 10 – biochemical, small-molecule microarray, 635 nm fluorescence, primary screen (AID 1102); conditions: FGF10 binding, fluorescence 635 nm, higher = more signal
[6] = tested on: glycogen synthase kinase-3 (GSK3A per assay name; protocol says GSK3B); experiment: compounds binding glycogen synthase kinase-3 – biochemical, small-molecule microarray, 635 nm fluorescence, GSK3A, primary screen (AID 1103); conditions: fluorescence 635 nm, higher = more signal; further: the record names both GSK3A and GSK3B
[7] = target: Epidermal growth factor receptor (Homo sapiens) (UniProt P00533); experiment: compounds binding epidermal growth factor receptor – biochemical, small-molecule microarray, 635 nm fluorescence, primary screen (AID 1104); conditions: EGFR binding, higher = more signal;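 further: score merges 667 nm emission intensity with spot signal to noise over triplicate slides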
[8] = target: Follistatin-related protein 3 (Homo sapiens) (UniProt O95633); experiment: compounds binding follistatin-related protein 3 – biochemical, small-molecule microarray, 635 nm fluorescence, primary screen (AID 1105); conditions: FSTL3 binding, higher = more signal;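 further: score merges emission near 667 nm and signal to noise per printed spot across three slides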
[9] = target: Dickkopf-related protein 1 (Homo sapiens) (UniProt O94907); experiment: small molecules binding DKK1 protein – biochemical, small-molecule microarray, 635 nm fluorescence scan, primary screen (AID 1106); conditions: higher = more signal;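 further: score merges emission near 667 nm with signal to noise over three replicate slides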
[10] = tested on: Inhibin beta A chain (activin A); experiment: small molecules binding activin A – biochemical, small-molecule microarray, 635 nm fluorescence scan, primary screen (AID 1107); conditions: INHBA, higher = more signal;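 further: mouse activin A protein probed at 4.33 µg/mL on printed slides; score merges bound-protein fluorescence near 667 nm with spot signal-to-noise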

Sequence of Follistatin-related protein 3 (Homo sapiens) (O95633 whole entry, looked up): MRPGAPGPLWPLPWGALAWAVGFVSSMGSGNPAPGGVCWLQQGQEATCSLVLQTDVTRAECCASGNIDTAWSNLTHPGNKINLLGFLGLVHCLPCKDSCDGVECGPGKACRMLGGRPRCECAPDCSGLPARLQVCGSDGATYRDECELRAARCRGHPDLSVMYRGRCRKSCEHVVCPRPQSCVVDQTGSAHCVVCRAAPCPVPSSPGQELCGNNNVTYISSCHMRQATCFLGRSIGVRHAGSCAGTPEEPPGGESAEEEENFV
Sequence of Epidermal growth factor receptor (Homo sapiens) (P00533 whole entry, looked up): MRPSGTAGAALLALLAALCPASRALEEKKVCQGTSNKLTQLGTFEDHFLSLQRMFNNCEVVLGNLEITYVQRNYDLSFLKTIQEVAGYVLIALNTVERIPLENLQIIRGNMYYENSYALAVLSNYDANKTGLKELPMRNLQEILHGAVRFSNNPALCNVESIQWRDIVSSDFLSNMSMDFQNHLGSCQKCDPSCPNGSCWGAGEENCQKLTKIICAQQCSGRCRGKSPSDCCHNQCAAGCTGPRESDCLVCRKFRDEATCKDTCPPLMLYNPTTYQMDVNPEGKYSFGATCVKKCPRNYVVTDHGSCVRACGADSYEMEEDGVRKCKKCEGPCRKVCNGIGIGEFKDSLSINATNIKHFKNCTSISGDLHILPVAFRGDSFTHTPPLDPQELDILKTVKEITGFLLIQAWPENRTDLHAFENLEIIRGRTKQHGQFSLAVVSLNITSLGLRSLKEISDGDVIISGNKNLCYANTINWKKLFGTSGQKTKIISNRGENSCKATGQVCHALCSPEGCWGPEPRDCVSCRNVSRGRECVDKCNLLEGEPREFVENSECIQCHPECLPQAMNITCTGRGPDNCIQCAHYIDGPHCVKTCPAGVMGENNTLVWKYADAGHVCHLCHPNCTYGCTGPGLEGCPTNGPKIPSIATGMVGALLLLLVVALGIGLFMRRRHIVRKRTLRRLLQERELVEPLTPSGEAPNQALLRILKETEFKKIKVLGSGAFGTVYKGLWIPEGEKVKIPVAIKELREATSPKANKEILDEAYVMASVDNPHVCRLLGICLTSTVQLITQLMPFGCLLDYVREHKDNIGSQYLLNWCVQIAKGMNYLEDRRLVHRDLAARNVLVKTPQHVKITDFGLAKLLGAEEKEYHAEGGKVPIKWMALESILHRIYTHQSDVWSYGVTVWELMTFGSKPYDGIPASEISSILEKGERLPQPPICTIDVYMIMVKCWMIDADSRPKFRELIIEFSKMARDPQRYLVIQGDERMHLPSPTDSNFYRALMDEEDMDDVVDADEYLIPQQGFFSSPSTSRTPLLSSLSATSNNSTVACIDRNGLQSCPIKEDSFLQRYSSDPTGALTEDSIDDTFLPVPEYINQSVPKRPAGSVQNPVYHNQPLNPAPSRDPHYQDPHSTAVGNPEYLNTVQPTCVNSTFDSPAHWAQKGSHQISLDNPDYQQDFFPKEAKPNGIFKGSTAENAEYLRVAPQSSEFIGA
Sequence of Fibroblast growth factor 10 (Homo sapiens) (O15520 whole entry, looked up): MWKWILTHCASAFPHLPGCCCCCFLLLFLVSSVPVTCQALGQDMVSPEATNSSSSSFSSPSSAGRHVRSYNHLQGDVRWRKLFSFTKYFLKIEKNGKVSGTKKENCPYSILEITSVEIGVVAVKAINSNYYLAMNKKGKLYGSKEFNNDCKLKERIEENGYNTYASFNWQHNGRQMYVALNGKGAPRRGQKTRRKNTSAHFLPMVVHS
Sequence of Dickkopf-related protein 1 (Homo sapiens) (O94907 whole entry, looked up): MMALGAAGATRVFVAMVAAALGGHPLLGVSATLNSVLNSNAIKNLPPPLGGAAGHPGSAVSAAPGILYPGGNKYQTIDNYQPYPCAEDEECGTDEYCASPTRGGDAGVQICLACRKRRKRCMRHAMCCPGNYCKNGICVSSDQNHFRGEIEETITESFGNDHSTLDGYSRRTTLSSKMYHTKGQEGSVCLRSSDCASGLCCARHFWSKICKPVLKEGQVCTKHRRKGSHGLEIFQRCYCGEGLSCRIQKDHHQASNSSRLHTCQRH

Row | SMILES | composite z-score [1] | composite z-score [2] | composite z-score [3] | z-score [4] | composite z-score [5] | composite z-score [6] | composite z-score [7] | composite z-score [8] | composite z-score [9] | composite z-score [10]
1 | COCCCNC(=O)[C@@]1(Cc2ccccc2)COC(c2ccc(OCCCO)cc2)=N1 | 1.7 | 0.583 | 1.11 | -0.37 (inactive) | 0.505 | 0.384 | -0.715 | -0.776 | -0.688 | 0.065
2 | O=C1N(CCS(=O)(=O)c2ccccc2)Cc2ccccc2C[C@@]12COC(c1ccc(OCCCO)cc1)=N2 | 1.69 | 1.15 | 1.26 | 0.67 (inactive) | 1.07 | 1.29 | 0.847 | 1.3 | 0.628 | 1.32
3 | OCCCC1=CC(c2cccs2)N(Cc2cccc(OC(F)(F)F)c2)CC1 (stereo not given) | 1.32 | -0.14 | -0.138 | -0.733 (inactive) | -0.566 | -0.729 | -0.547 | -0.537 | -0.015 | 0.756
4 | COCCCNC(=O)[C@]1(Cc2ccccc2CN=[N+]=[N-])N=C(c2ccc(OCCCO)cc2)O[C@@H]1c1ccccc1CN=[N+]=[N-] | 1.59 | 1.35 | 1.25 | 0.438 (inactive) | 0.944 | 1.19 | 0.119 | 0.07 | -0.214 | 0.413
5 | COC(=O)C(CC#Cc1ccc2c(c1)[C@]1(C(=O)N2)[C@H](c2ccc(O)cc2)N2[C@H](c3ccccc3)[C@H](c3ccccc3)OC(=O)[C@H]2[C@@H]1C(=O)O)C(=O)OC | 1.26 | -0.114 | 0.374 | -0.226 (inactive) | 0.159 | -0.375 | -0.297 | 0.528 | -0.217 | 0.201
6 | CO[C@H]1O[C@H](CO)[C@@H](OC(=O)Nc2ccc(C(F)(F)F)cc2)[C@H](OC(=O)Nc2ccccc2)[C@H]1OC(=O)Nc1ccccc1 | 1.61 | 0.995 | 0.832 | -0.624 (inactive) | 1.33 | 1.33 | 0.375 | 1.2 | 0.0148 | 0.0729
7 | CC(C)NC(=O)[C@@]1(Cc2ccccc2I)c2ccccc2C(=O)N(Cc2ccccc2C(F)(F)F)[C@H]1c1ccc(CO)cc1 | 1.75 | 0.474 | 0.594 | 0.4 (inactive) | 0.157 | 0.182 | -0.251 | 0.0273 | -0.467 | 0.299
8 | O=C1OCCC=C[C@H]2OC34C=CCN(Cn5nnc6ccccc65)C(=O)[C@H]3N(CCCCCO)C(=O)[C@@H]4C12 (stereo not given in full) | 1.18 | -0.181 | 0.311 | 0.227 (inactive) | -0.691 | -0.368 | -0.97 | -1.09 | -0.925 | 0.0469
9 | C=CC[C@]1(C(=O)NCC(O)CO)N=C(c2ccc(OCCCO)cc2)O[C@H]1c1ccccc1N=[N+]=[N-] (stereo not given in full) | 0.939 | 0.731 | 1.28 | -0.789 (inactive) | 0.258 | -0.216 | -0.0496 | -0.291 | -0.379 | 1.42
10 | C=C[C@H](C)[C@H](OC(=O)Nc1ccc(SC)cc1)c1ccc(O)c2ccccc12 | 0.454 | -0.579 | -0.121 | -2.12 (inactive) | 0.0716 | -0.266 | -0.0236 | 0.284 | 0.159 | 0.289
11 | CN(C)CCCNC(=O)[C@@]1(Cc2ccccc2I)c2ccccc2C(=O)N(Cc2ccccc2Cl)[C@H]1c1ccc(CO)cc1 | 1.56 | 0.94 | 1.33 | -3.68 (inactive) | 0.247 | 0.122 | -1.4 | -0.509 | -0.83 | 1.03
12 | COC(=O)[C@@]1(Cc2ccccc2)[C@H]2c3cc(C(=O)N4CCCC4)n(CCO)c3C[C@H]2CN1C(=O)c1ccccc1 | 0.346 | 2.22 | 1.5 | -1.88 (inactive) | 0.615 | 0.343 | 0.414 | 1.14 | 0.337 | 0.305
13 | Cc1ccc(C(C)CC(O)C2C=CC3C(=O)N(Cc4ccccc4)C(=O)C3N2n2cnnc2)o1 (stereo not given) | 0.755 | 1.85 | 1.03 | -0.665 (inactive) | 0.841 | 0.866 | 0.0138 | 0.668 | -0.484 | 1.09
14 | COCCOC(=O)N1C(=O)[C@@]2(c3cc(C#Cc4ccc(OC)cc4)ccc31)[C@H](C(=O)N1CCc3cc(OC)c(OC)cc3C1)[C@H]1C(=O)O[C@H](c3ccccc3)[C@H](c3ccccc3)N1[C@@H]2c1ccc(OCCO)cc1 | -0.352 | 0.218 | -0.0585 | -0.32 (inactive) | 0.705 | 1.03 | 0.595 | 0.997 | 0.588 | 0.115
15 | [N-]=[N+]=NCc1ccccc1C[C@]1(C(=O)NCCN2CCOCC2)COC(c2ccc(OCCCO)cc2)=N1 | 1.49 | 0.297 | 0.853 | -0.995 (inactive) | 0.396 | 0.966 | -0.553 | 0.101 | -0.36 | 0.978
16 | COC(=O)[C@@]1(Cc2ccccc2)[C@H]2c3cc(C(=O)N(C)C)n(Cc4ccccn4)c3C[C@H]2CN1C(=O)c1ccccc1 | 1.57 | 1.44 | 1.37 | -1.58 (inactive) | 0.548 | 0.225 | -0.805 | 0.155 | -1.09 | 0.46
17 | N#Cc1ccc(NN2C(C(O)c3ccccc3)C=CC3C(=O)N(c4ccccc4)C(=O)C32)cc1 (stereo not given) | 1.3 | 0.313 | 0.557 | 1.3 (inactive) | 0.968 | -0.353 | -0.0382 | 0.441 | -0.257 | 0.658
18 | CCCC=C(CCC)[C@@H](NC(=O)Cc1ccccc1)c1ccc(C(=O)OC)cc1 | 0.599 | 1.52 | 1.17 | 0.797 (inactive) | 0.395 | 0.289 | 0.43 | 0.514 | -0.285 | 1.26
19 | CN(C)C(=O)[C@]1(Cc2ccccc2N=[N+]=[N-])N=C(c2ccc(OCCCO)cc2)O[C@@H]1c1ccccc1CN=[N+]=[N-] | 0.43 | 0.189 | 0.279 | -0.891 (inactive) | 1.38 | 1.32 | 0.243 | 1.3 | 0.825 | 0.764
20 | CC1C=C(CCCO)C=C(C(=O)OCCS(C)(=O)=O)C(C(=O)OCCS(C)(=O)=O)=CN1Cc1cccc(OC(F)(F)F)c1 (stereo not given) | 1.11 | 0.111 | 0.297 | 1.01 (inactive) | 0.243 | 0.621 | -0.235 | 0.113 | -0.385 | 0.829
21 | CCOC(=O)C[C@H]1[C@H](OC(=O)c2cc3ccccc3oc2=O)[C@@H](NC(=O)c2ccc3ccccc3n2)c2cc(OCCCO)ccc2N1C(=O)c1ccc2ccccc2n1 | 0.522 | 0.273 | -0.033 | 0.613 (inactive) | 1.13 | 0.743 | 0.503 | 1.3 | 1.01 | 0.626
22 | O=C(Nc1cc(Br)ccc1C(=O)NCc1cccc(O)c1)c1ccccc1 | 0.487 | 0.429 | -0.339 | -0.419 (inactive) | 0.394 | 0.476 | 0.379 | 0.148 | 0.257 | -0.0621
23 | CC(C)c1ccc(NN2C(C(O)c3cccs3)C=CC3C(=O)N(c4ccccc4)C(=O)C32)cc1 (stereo not given) | 1.02 | 0.0558 | 0.928 | 0.356 (inactive) | 0.461 | 1.31 | 0.156 | 1.21 | -0.054 | 0.975
24 | CC(C)C(CO)N1C(=O)[C@@H]2[C@H]3C(=O)OCC=C[C@H]3OC23C=CCN(Cn2nnc4ccccc42)C(=O)[C@@H]13 (stereo not given in full) | 0.335 | -0.374 | 0.465 | 0.184 (inactive) | -0.777 | -1.05 | -0.851 | -1.41 | -1.18 | -1.33
25 | O=C1C2C=CC(C(O)c3ccc(Br)cc3)N(Nc3ccccc3)C2C(=O)N1c1ccccc1 (stereo not given) | 0.489 | -0.0556 | 0.504 | 1.34 (inactive) | 0.295 | 0.435 | 0.181 | 0.429 | -0.25 | 1.23
26 | CC(C)C[C@@H]1NC(=O)[C@@]23C(=O)N[C@@H](Cc4ccccc4)C2[C@H](C)[C@@]2(C)O[C@H]2C3/C=C/C/C=C\CNC(=O)[C@@H]2CCCN2C1=O (stereo not given in full) | 0.324 | -0.277 | -0.719 | -0.358 (inactive) | 0.0165 | -0.623 | 0.0731 | 0.361 | 0.534 | 1.42
27 | CC(C)(C)OC(=O)CC[C@]1(C(=O)N2CCCCC2)N=C(c2ccc(OCCCO)cc2)O[C@H]1c1ccccc1CN=[N+]=[N-] | 1.68 | 0.978 | 0.92 | -3.65 (inactive) | 1.42 | 1.3 | 0.604 | 1.41 | 0.414 | 1.21
28 | CCCNC(=O)[C@@H]1c2ccccc2C(=O)N(CC23CC4CC(CC(C4)C2)C3)[C@H]1c1ccc(CO)cc1 | 1.6 | 0.831 | 0.718 | -0.254 (inactive) | 1.12 | 1.15 | 0.457 | 1.23 | 1.11 | 0.425
29 | CC(C)[Si](C#C[Si](C(C)C)(C(C)C)C(C)C)(O[C@H](C)c1cn(Cc2cccc(Cl)c2)nn1)C(C)C | 0.259 | -0.493 | -0.578 | -0.589 (inactive) | 0.539 | 1.14 | 0.863 | 0.433 | 0.459 | -0.33
